Rows were chosen to be rich in hits. Some 3.5% of all compounds tested hit in one or more screens of this group.
BoNT-A LC inh2: inhibitors of Botulinum neurotoxin A light chain protease | multiplex microsphere protease substrate cleavage, flow cytometry | inhibition, % at 10 µM | 360,000 compounds, 0.17% hits | AID 588499; further: plate controls were buffer without enzyme for full effect and enzyme alone for no effect
Bead autofluor: flagged as autofluorescent in microsphere protease counterscreen; compound autofluorescence counterscreen, microsphere flow cytometry; stronger effect = higher value; fluorescence intensity (concentration not given with the values); 360,000 compounds, 3.1% hits; in the data active means fluorescence intensity above about 16000; inconclusive means no clear call, values can overlap the other calls
Anthrax LF prot: anthrax lethal factor protease inhibition; multiplex microsphere protease cleavage assay, LF; inhibition, % at 10 µM; 360,000 compounds, 0.12% hits; AID 588501; further: plate controls were buffer without enzyme for full effect and enzyme alone for no effect
BoNT-F LC inh: blocks Botulinum neurotoxin F light chain protease. 360,000 compounds, 0.22% hits. AID 588497. inhibition, % at 10 µM. Multiplex microsphere protease cleavage assay, flow cytometry; in the data active means inhibition above about 35%, passing the limit was not always enough; inconclusive means no clear call, values can overlap the other calls; further: plate controls were buffer without enzyme for full effect and enzyme alone for no effect
Numbers without * were called inactive; ? = inconclusive. Unless noted, no stated cut-off is given here; in the data, active means inhibition above about 30%; inconclusive means no clear call, values can overlap the other calls; inactive means below that.

SMILES | BoNT-A LC inh2 | Bead autofluor | Anthrax LF prot | BoNT-F LC inh
CCN=C1SC(CC(=O)NC2CCCCC2)C(=O)N1CC (stereo not given) | ? | 20571* | 0 | -3
O=C(O)Cn1cc(C(=O)c2ccccc2)c2ccccc21 | 9 | 18398* | 2 | 10
Cc1ccc(-n2[nH]c(=O)c3cccnc32)cc1 | -2 | 16502* | -5 | -3
CCOc1ccc(NC(=O)CN(C)C(=O)c2ccc(OCC(=O)N3CCOCC3)c(OC)c2)cc1OCC | 0 | 3847 | -3 | -6
COc1nc(-c2cccs2)cc(-c2ccc(C)cc2)c1C#N | 5 | 21880* | -3 | 5
CCN(CC)S(=O)(=O)c1ccc(NC(=O)COC(=O)CN2C(=O)c3ccccc3C2=O)cc1 | 2 | 22134* | 3 | 2
CCOc1cc(C(c2c(C)[nH][nH]c2=O)c2c(C)[nH][nH]c2=O)ccc1OS(=O)(=O)c1ccccc1 | 0 | 20887* | 0 | -6
C[C@H](CO)N1C[C@H](C)[C@@H](CN(C)C(=O)c2ccc3c(c2)OCO3)Oc2cc(/C=C/c3ccccc3)ccc2S1(=O)=O | -1 | 3441 | -6 | -2
COC(=O)C1CCN(S(=O)(=O)c2c[nH]c(=O)[nH]c2=O)CC1 | 0 | 2943 | -2 | 1
COC(=O)c1cn(C(=O)c2ccc(OC)cc2)c2ccccc12 | 1 | 4142 | -8 | 36*
Cc1ccc(Oc2nn[nH]n2)cc1 | 0 | 11115 | 0 | 4
Cc1ccccc1OCCCN1CCOCC1 | -3 | 3547 | 12 | -21
O=C1c2ccccc2C(=O)N1CCCCN(C(=O)c1cccc([N+](=O)[O-])c1)c1ccc(Cl)cc1 | -3 | 20654* | 0 | -6
O=C(Nc1ccc(CN2CCCCC2)cc1)c1sc2ccccc2c1Cl | 1 | 4336 | 4 | -4
CCN(CC)CCNC(=O)c1c(O)c2cc(OC)c(OC)cc2[nH]c1=O | -2 | 3609 | -2 | 8
O=C(NCCc1ccccc1F)C1CCC(=O)N(Cc2ccc(Cl)cc2)C1 (stereo not given) | 0 | 4280 | -2 | 7
CN(CCc1ccccn1)C(=O)Nc1ccc(Cl)cc1 | -2 | 17188* | -1 | -1
COCCCNC(=O)c1ccc(-c2nc3ccccc3nc2-c2ccccc2)cc1 | -2 | 6662 | -5 | -1
COc1ccccc1CNC(=O)c1ccc(S(=O)(=O)N2CCCC2)cc1 | -1 | 24898* | -1 | -2
COc1ccc(C)cc1NC1=C(Cl)C(=O)N(C2CCCCC2)C1=O | -1 | 22693* | -3 | -5
Cc1cc(C)c2c(=O)n(-c3ccccc3)[nH]c2n1 | 1 | 8630 | -8 | -2
N#Cc1ccsc1NC(=O)CSc1nncs1 | 0 | 3807 | -4 | -6
Cn1c(Sc2ccc(C(F)(F)F)cc2[N+](=O)[O-])nnc1-c1ccccc1 | 3 | 18706* | -6 | 4
N/C(=N\OC(=O)CCC1CCCC1)c1ccc(Br)cc1 | 3 | 5296 | -1 | -1
COc1ccc(-c2ccc(SCC(=O)N3CCOCC3)nn2)cc1 | 1 | 22594* | -3 | 6
SMILES | BoNT-A LC inh2 | Bead autofluor | Anthrax LF prot | BoNT-F LC inh
CCCc1cc(=O)[nH]c(SCc2ccccc2)n1 | 0 | 2965 | 3 | -4
CCN(C(=O)c1cccnc1)c1ccccc1 | 0 | 3661 | 3 | -28
CC1(C)CC(=O)C(C2C3=C(CC(C)(C)CC3=O)Oc3c(Br)cc(Br)cc32)=C(O)C1 (stereo not given) | 0 | 3548 | 15 | ?
Cc1noc(C)c1S(=O)(=O)N(C)C[C@H]1OCc2cnnn2CCCC(=O)N([C@H](C)CO)C[C@H]1C | 0 | 3792 | -12 | -5
COc1ccc(C2=NS(=O)(=O)N(C)C(C(=O)NCc3cccs3)=C2)cc1OC | 1 | 5357 | -3 | 1
O=[N+]([O-])c1ccccc1/C=C/CN1CCN(Cc2ccc3c(c2)OCO3)CC1 | -3 | 3425 | 9 | ?
O=C1N(Cc2ccccc2F)c2ccccc2C12OCCCO2 | 0 | 20831* | -1 | -3
Cc1cc(Cl)ccc1OCC(=O)Nc1ccncc1 | 1 | 3858 | 10 | -18
N#Cc1ccc(CSc2nnc(-c3ccccn3)n2-c2ccccc2)cc1 | 0 | 2869 | -3 | -3
NS(=O)(=O)c1ccc(CCNC(=O)CSc2nc3ccccc3c(=O)n2CCC(=O)N2CCCCC2)cc1 | 0 | 5616 | -9 | 2
CC(C)Cc1nc2oc3c(NCc4cccnc4)ncnc3c2c2c1CCC2 | 0 | 9172 | -7 | -1
COc1cccc(CNC(=O)C2CSC3(C)CCC(=O)N23)c1 (stereo not given) | 12 | 17016* | 3 | 29
CCOC(=O)c1c(C)c(C(=O)N2CCCCCC2)c(C)n1CC | ? | 20617* | 0 | 0
Cc1cccc2cc(C(c3nnnn3Cc3ccc4c(c3)OCO4)N3CCCC3)c(=O)[nH]c12 (stereo not given) | 0 | 6840 | -1 | -12
Cc1ccc(-n2c(Cc3ccccc3)n[nH]c2=S)cc1 | 2 | 22337* | 0 | 4
O=c1[nH]c2cc3c(cc2cc1C(c1nnnn1Cc1ccccc1)N1CCCCCC1)OCCO3 (stereo not given) | 9 | 17658* | 5 | 12
COc1ccc(N2CCN(C(=O)c3ccc(NS(=O)(=O)c4ccc(F)c(F)c4)cc3)CC2)cc1 | -4 | 17709* | -1 | -6
O=C(Nc1cccc(-c2nc3ncccc3o2)c1)c1cc2ccccc2o1 | -1 | 4703 | 0 | -16
Cn1c(=O)c2c(ncn2CC(=O)OCc2ccccc2)n(C)c1=O | -2 | ? | 0 | 12
Cc1ccc(-c2nnc(Nc3ccccc3)c3ccccc23)cc1S(=O)(=O)NCC1CCCO1 (stereo not given) | 3 | 21430* | -1 | 3
O=C(NCc1ccccc1)Oc1cccc(Cl)c1 | 2 | 19856* | 0 | 0
NC(=O)c1cc([N+](=O)[O-])ccc1NCc1cccc2ccccc12 | 0 | 3876 | -1 | 6
Oc1ccccc1-c1nc2ccccc2nc1-c1ccccc1 | 0 | 5138 | -4 | 1
CCCCOc1ccc(C(=O)NCC(=O)N2CCN(C/C=C/c3ccccc3)CC2)cc1 | 0 | 3780 | 2 | -4
CCOc1ccccc1N=c1oc2cc(O)ccc2cc1C(=O)NCC1CCCO1 (stereo not given) | -1 | 16487* | -5 | -3
SMILES | BoNT-A LC inh2 | Bead autofluor | Anthrax LF prot | BoNT-F LC inh
COc1ccc(/C=N/N2CCN(c3ccccc3OC)CC2)cc1OC | ? | 16494* | -5 | -1
CCCCCOc1ccc(NC(=O)CSc2cccc3cccnc23)cc1 | 0 | 2533 | 0 | -4
CCOc1cc(NS(=O)(=O)c2ccc(OC)cc2)c(OCC)cc1NC(=O)c1ccco1 | 0 | 22748* | -2 | -2
CC1(C)Cc2nc3nc(SCC(=O)NCCc4ccccc4)n(-c4ccccc4)c(=O)c3cc2CO1 | 1 | 16362* | -2 | 4
Cc1cnn(-c2nc(-c3cccs3)cc(C(F)(F)F)n2)c1 | 2 | 23064* | 0 | 0
Cc1ccc(-n2nc3c(N4CCC(C(=O)NCc5ccccc5C)CC4)nnc(C)c3c2C)cc1 | -4 | 16178* | 1 | 10
Cc1cc(S(=O)(=O)Nc2ccc(C(=O)NC3CC3)cc2)ccc1F | 0 | 3683 | -2 | -3
